# Data from PubChem BioAssay (NCI).
# Compounds without any hit were thinned out: in the full panel of roughly 79,000, 15% have a hit. A number with no mark means an inactive call. Active and inactive are the calls of the source. No stated cut-off is given here; in the data, active means growth inhibition above about 70%; inactive means the rest.
# Assays:
# [1] = NCI Yeast Anticancer Drug Screen. Data for the mec2-1 strain (AID 157); conditions: S. cerevisiae mec2-1 strain, active compounds read high
# Method in brief: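 Strain: mec2-1 (DNA repair/cell cycle alteration). Compound exposure, then growth measured; inhibition expressed relative to vehicle.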
# [2] = NCI Yeast Anticancer Drug Screen. Data for the rad14 strain (AID 159);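 further: 0% = growth of vehicle-treated control cultures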; conditions: S. cerevisiae rad14 strain growth inhibition, active compounds read high
# Method in brief: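 Compound-treated yeast with a defined DNA-repair lesion; growth inhibition normalised to vehicle-treated cultures.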
# [3] = NCI Yeast Anticancer Drug Screen. Data for the sgs1 mgt1 strain (AID 161);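 further: 0% = growth of cultures given vehicle only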; conditions: S. cerevisiae sgs1 mgt1 strain, active compounds read high
# Method in brief: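 Mutant yeast exposed to compound; growth scored against vehicle-only wells.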
# [4] = NCI Yeast Anticancer Drug Screen. Data for the CLN2oe strain (AID 163);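 further: 0% = growth of vehicle-only control cultures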; conditions: S. cerevisiae CLN2oe strain, active compounds read high
# Method in brief: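 Growth of a genetically modified yeast strain is measured after compound exposure and compared with cultures given vehicle alone.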
# [5] = NCI Yeast Anticancer Drug Screen. Data for the cln2 rad14 strain (AID 165);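 further: 0% = growth equal to vehicle treated cultures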; conditions: S. cerevisiae cln2 rad14 strain, active compounds read high
# Method in brief: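 Compounds are applied to the cln2 rad14 yeast strain, and growth is then compared with that of vehicle-treated cultures to give inhibition.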
# [6] = NCI Yeast Anticancer Drug Screen. Data for the bub3 strain (AID 167); conditions: S. cerevisiae bub3 mutant strain, active compounds read high
# Method in brief: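 Growth of a checkpoint-deficient yeast mutant is measured after compound exposure. Values represent inhibition relative to vehicle.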
# [7] = NCI Yeast Anticancer Drug Screen. Data for the wt2 strain (AID 169);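 further: 0% = growth of vehicle-treated yeast cultures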; conditions: S. cerevisiae wt2 strain growth inhibition, active compounds read high
# Method in brief: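 This strain belongs to a panel of yeast strains with defined genetic alterations in DNA damage repair or cell cycle control. Compounds are applied, and growth inhibition is measured against vehicle-treated cultures.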
# [8] = NCI Yeast Anticancer Drug Screen. Data for the mlh1 strain (AID 171);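 further: 0% = growth of vehicle-treated control cultures of the same strain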; conditions: S. cerevisiae mlh1 strain growth inhibition, active compounds read high
# Method in brief: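 Growth of the mutant yeast strain after compound exposure, expressed as inhibition relative to vehicle-only controls.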
# [9] = NCI Yeast Anticancer Drug Screen. Data for the sgs1 strain (AID 173);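 further: 0% = growth of vehicle-only control cultures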; conditions: S. cerevisiae sgs1 mutant, active compounds read high
# Method in brief: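 Growth of a yeast strain bearing a defined genetic alteration is measured after compound treatment. Inhibition is expressed relative to vehicle-only controls.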
# [10] = NCI Yeast Anticancer Drug Screen. Data for the mlh1 rad18 strain (AID 175); conditions: S. cerevisiae mlh1 rad18 strain growth inhibition, active compounds read high
# Method in brief: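 Read-out is yeast growth inhibition, calculated against vehicle-only controls. The compound was applied to a strain engineered with DNA damage repair alterations.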
# [11] = NCI Yeast Anticancer Drug Screen. Data for the rad18 strain (AID 177); conditions: S. cerevisiae rad18 mutant growth inhibition, active compounds read high
# Method in brief: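 Growth of the mutant yeast strain after compound exposure, normalised to vehicle-only cultures.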
# [12] = NCI Yeast Anticancer Drug Screen. Data for the rad52 strain (AID 147);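 further: 0% = growth of vehicle-treated control cultures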; conditions: S. cerevisiae rad52 mutant growth inhibition, active compounds read high
# Method in brief: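 Compounds are applied to a genetically defined yeast strain lacking normal DNA damage repair, and inhibition of growth is expressed relative to cultures given vehicle only.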
# [13] = NCI Yeast Anticancer Drug Screen. Data for the wt1 strain (AID 149);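 further: 0% = growth of vehicle-treated wt1 cultures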; conditions: S. cerevisiae wt1 strain (SPY 50644) growth inhibition, active compounds read high
# Method in brief: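 Readout: yeast growth inhibition, normalised to vehicle controls, in the wt1 strain exposed to test compounds.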
# [14] = NCI Yeast Anticancer Drug Screen. Data for the rad50EPP+ strain (AID 151);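 further: 0% = growth of vehicle-treated control cultures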; conditions: S. cerevisiae rad50 mutant strain, active compounds read high
# Method in brief: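 Compounds were applied to the rad50EPP+ yeast strain, which bears a defined DNA repair alteration, and growth inhibition was determined relative to vehicle-treated cultures.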
# [15] = NCI Yeast Anticancer Drug Screen. Data for the mgt1 strain (AID 153); conditions: S. cerevisiae mgt1 mutant growth inhibition, active compounds read high
# Method in brief: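 Strain: mgt1 yeast, one of a set carrying defined DNA damage repair or cell cycle control alterations. Compound-treated growth compared with vehicle.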
# [16] = NCI Yeast Anticancer Drug Screen. Data for the rad50 strain (AID 155);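 further: 0% = growth of vehicle-only cultures of the same strain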; conditions: S. cerevisiae rad50 strain growth inhibition, active compounds read high
# Method in brief: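 Compounds were tested on a yeast strain with an engineered DNA damage repair alteration; the reported value is growth inhibition normalised to vehicle treatment.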
# [17] = at 5.0 µM (retest, dose inferred, filed as 0.5)
# [18] = at 50.0 µM (retest, dose inferred, filed as 5.0)
compound,measurement,setting,value
Cc1cc(OCc2nc(N)nc(N)c2-c2ccc(Cl)c(Cl)c2)ccc1[N+](=O)[O-],growth inhibition,[1]; [17],48%
same,growth inhibition,[1]; at 11.0 µM,0%
same,growth inhibition,[1]; at 33.0 µM,3%
same,growth inhibition,[1]; [18],87% (active)
same,growth inhibition,[1]; at 50.0 µM,95.8% (active)
same,growth inhibition,[1]; at 100.0 µM,-10%
same,growth inhibition,[2]; at 1.2 µM,-1%
same,growth inhibition,[2]; at 3.7 µM,8%
same,growth inhibition,[2]; at 11.0 µM,3%
same,growth inhibition,[2]; at 33.0 µM,3%
same,growth inhibition,[2]; at 100.0 µM,3%
same,growth inhibition,[3]; [17],54%
same,growth inhibition,[3]; [18],75% (active)
same,growth inhibition,[3]; at 50.0 µM,98.7% (active)
same,growth inhibition,[4]; at 1.2 µM,0%
same,growth inhibition,[4]; at 3.7 µM,2%
same,growth inhibition,[4]; at 11.0 µM,0%
same,growth inhibition,[4]; at 33.0 µM,4%
same,growth inhibition,[4]; at 100.0 µM,6%
same,growth inhibition,[5]; [17],-1%
same,growth inhibition,[5]; [18],30%
same,growth inhibition,[5]; at 50.0 µM,95% (active)
same,growth inhibition,[6]; at 1.2 µM,0%
same,growth inhibition,[6]; at 3.7 µM,-1%
same,growth inhibition,[6]; [17],-9%
same,growth inhibition,[6]; at 11.0 µM,0%
same,growth inhibition,[6]; at 33.0 µM,-2%
same,growth inhibition,[6]; [18],53%
same,growth inhibition,[6]; at 50.0 µM,79.9% (active)
same,growth inhibition,[6]; at 100.0 µM,20%
same,growth inhibition,[7]; at 1.2 µM,2%
same,growth inhibition,[7]; at 3.7 µM,4%
same,growth inhibition,[7]; at 11.0 µM,4%
same,growth inhibition,[7]; at 33.0 µM,4%
same,growth inhibition,[7]; at 100.0 µM,5%
same,growth inhibition,[8]; at 1.2 µM,0%
same,growth inhibition,[8]; at 3.7 µM,0%
same,growth inhibition,[8]; at 11.0 µM,0%
same,growth inhibition,[8]; at 33.0 µM,-1%
same,growth inhibition,[8]; at 100.0 µM,13%
same,growth inhibition,[9]; at 1.2 µM,-1%
same,growth inhibition,[9]; at 3.7 µM,-3%
same,growth inhibition,[9]; at 11.0 µM,-2%
same,growth inhibition,[9]; at 33.0 µM,-1%
same,growth inhibition,[9]; at 100.0 µM,0%
same,growth inhibition,[10]; [17],26%
same,growth inhibition,[10]; [18],85% (active)
same,growth inhibition,[10]; at 50.0 µM,98.5% (active)
same,growth inhibition,[11]; at 1.2 µM,-3%
same,growth inhibition,[11]; at 3.7 µM,-4%
same,growth inhibition,[11]; at 11.0 µM,-8%
same,growth inhibition,[11]; at 33.0 µM,-15%
same,growth inhibition,[11]; at 100.0 µM,-23%
C=CC(C)(C)N1C(=O)C(C(C)=O)=C(O)C1Cc1c[nH]c2ccccc12 (stereo unspecified),growth inhibition,[12]; at 1.2 µM,-1%
same,growth inhibition,[12]; at 3.7 µM,-4%
same,growth inhibition,[12]; at 11.0 µM,-2%
same,growth inhibition,[12]; at 33.0 µM,19%
same,growth inhibition,[12]; at 100.0 µM,87% (active)
same,growth inhibition,[13]; at 1.2 µM,1%
same,growth inhibition,[13]; at 3.7 µM,5%
same,growth inhibition,[13]; at 11.0 µM,3%
same,growth inhibition,[13]; at 33.0 µM,20%
same,growth inhibition,[13]; at 100.0 µM,71% (active)
same,growth inhibition,[14]; at 1.2 µM,-1%
same,growth inhibition,[14]; at 3.7 µM,1%
same,growth inhibition,[14]; at 11.0 µM,-4%
same,growth inhibition,[14]; at 33.0 µM,-9%
same,growth inhibition,[14]; at 100.0 µM,-15%
same,growth inhibition,[15]; at 1.2 µM,-2%
same,growth inhibition,[15]; at 3.7 µM,-4%
same,growth inhibition,[15]; at 11.0 µM,-1%
same,growth inhibition,[15]; at 33.0 µM,16%
same,growth inhibition,[15]; at 100.0 µM,95% (active)
same,growth inhibition,[16]; at 1.2 µM,-2%
same,growth inhibition,[16]; at 3.7 µM,-2%
same,growth inhibition,[16]; [17],0%
same,growth inhibition,[16]; at 11.0 µM,-2%
same,growth inhibition,[16]; at 33.0 µM,10%
same,growth inhibition,[16]; [18],48%
same,growth inhibition,[16]; at 50.0 µM,28.6%
same,growth inhibition,[16]; at 100.0 µM,78% (active)
same,growth inhibition,[1]; at 1.2 µM,0%
same,growth inhibition,[1]; at 3.7 µM,1%
same,growth inhibition,[1]; [17],-18%
same,growth inhibition,[1]; at 11.0 µM,7%
same,growth inhibition,[1]; at 33.0 µM,21%
same,growth inhibition,[1]; [18],-8%
same,growth inhibition,[1]; at 50.0 µM,58.7%
same,growth inhibition,[1]; at 100.0 µM,88% (active)
same,growth inhibition,[2]; at 1.2 µM,-3%
same,growth inhibition,[2]; at 3.7 µM,-3%
same,growth inhibition,[2]; at 11.0 µM,-1%
same,growth inhibition,[2]; at 33.0 µM,21%
same,growth inhibition,[2]; at 100.0 µM,95% (active)
same,growth inhibition,[3]; [17],18%
same,growth inhibition,[3]; [18],73% (active)
same,growth inhibition,[3]; at 50.0 µM,52.8%
same,growth inhibition,[4]; at 1.2 µM,-5%
same,growth inhibition,[4]; at 3.7 µM,-12%
same,growth inhibition,[4]; at 11.0 µM,-9%
same,growth inhibition,[4]; at 33.0 µM,16%
same,growth inhibition,[4]; at 100.0 µM,83% (active)
same,growth inhibition,[5]; [17],-4%
same,growth inhibition,[5]; [18],21%
same,growth inhibition,[5]; at 50.0 µM,32.8%
same,growth inhibition,[6]; at 1.2 µM,-3%
same,growth inhibition,[6]; at 3.7 µM,-2%
same,growth inhibition,[6]; [17],-11%
same,growth inhibition,[6]; at 11.0 µM,0%
same,growth inhibition,[6]; at 33.0 µM,15%
same,growth inhibition,[6]; [18],55%
same,growth inhibition,[6]; at 50.0 µM,46.8%
same,growth inhibition,[6]; at 100.0 µM,84% (active)
same,growth inhibition,[7]; at 1.2 µM,-1%
same,growth inhibition,[7]; at 3.7 µM,-1%
same,growth inhibition,[7]; at 11.0 µM,-1%
same,growth inhibition,[7]; at 33.0 µM,16%
same,growth inhibition,[7]; at 100.0 µM,92% (active)
same,growth inhibition,[8]; at 1.2 µM,-6%
same,growth inhibition,[8]; at 3.7 µM,0%
same,growth inhibition,[8]; at 11.0 µM,0%
same,growth inhibition,[8]; at 33.0 µM,14%
same,growth inhibition,[8]; at 100.0 µM,66%
same,growth inhibition,[9]; at 1.2 µM,0%
same,growth inhibition,[9]; at 3.7 µM,0%
same,growth inhibition,[9]; at 11.0 µM,2%
same,growth inhibition,[9]; at 33.0 µM,17%
same,growth inhibition,[9]; at 100.0 µM,90% (active)
same,growth inhibition,[10]; [17],55%
same,growth inhibition,[10]; [18],86% (active)
same,growth inhibition,[10]; at 50.0 µM,68.5%
same,growth inhibition,[11]; at 1.2 µM,0%
same,growth inhibition,[11]; at 3.7 µM,-3%
same,growth inhibition,[11]; at 11.0 µM,-1%
same,growth inhibition,[11]; at 33.0 µM,9%
same,growth inhibition,[11]; at 100.0 µM,66%
